Assay outcomes as filed in PubChem BioAssay.
Only some compounds are listed: those with a hit (about 5.4% of all), similar ones and a draw of the others.
ALOX15B inhib – qHTS Assay for Inhibitors of 15-hLO-2 (15-human lipoxygenase 2); purified 15hLO-2, xylenol orange hydroperoxide absorbance; Potency, µM (series often up to 57.1 µM), for inactives: at the top dose activity change, negative = inhibition, hits mostly inhibitors; 110,000 tested, 0.56% active; note: potency is the fitted concentration of half-maximal effect; nearly all actives have a fitted effect of over 60% in size
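Purified human 15hLO-2 (50 nM final) preincubated with compounds 15 min at room temperature in 25 mM Hepes pH 7.5, 0.01% Triton X-100, then 45 uM arachidonic acid added for 90 min; hydroperoxide detected via ferrous/xylenol orange, 573/405 nm absorbance ratio.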
PNC assembly inh – High Content Assay for Compounds that inhibit the Assembly of the Perinucleolar Compartment. PC3M PTB-GFP, PNC prevalence imaging, 16 h; active compounds read low. activity change (PNC), negative = inhibition, % at 10 µM. 140,000 tested, 3.1% active;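 active = readout at or below -70, meaning at least 70% loss of cells showing the perinucleolar compartment, a nuclear body marking cancer cells; inconclusive = readout between -30 and a set limit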;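 note: plate controls were DMSO wells for no effect and camptothecin positive control wells for full effect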
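Compounds are pinned in duplicate onto adhered PC3M cells stably expressing GFP-tagged PTB and incubated 16 h at 37 C. Cells are then fixed, nuclei stained with Hoechst, and PNC-positive cells counted.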
ALOX12 inhib – qHTS Assay for Inhibitors of 12-hLO (12-human lipoxygenase). purified 12-hLO, xylenol orange hydroperoxide absorbance. Potency, µM (doses to about 57.1 µM), inactives show top-dose activity change, negative = inhibition, usual class: inhibitors. 150,000 tested, 0.12% active. Polyunsaturated fatty acid lipoxygenase ALOX12 (Homo sapiens), P18054. AID 1452, 2008; note: potency is the fitted concentration of half-maximal effect; nearly all actives have a fitted effect of over 55% in size
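150 nM 12hLO, 25 mM Hepes pH 7.0 + 0.01% Triton X-100; cpd preinc 15 min RT; 40 uM arachidonic acid, 30 min RT; Fe-XO 30 min; A573/A405 ratio as read-out.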
HPGD block – qHTS Assay for Inhibitors of HPGD (15-Hydroxyprostaglandin Dehydrogenase); 15-hydroxyprostaglandin dehydrogenase [NAD(+)] (Homo sapiens), P15428; purified HPGD, NADH fluorescence kinetic, PGE2 substrate; Potency, µM, inactives show top-dose activity change, negative = inhibition, most hits filed as inhibitors; 150,000 tested, 4.3% active; AID 894, 2007; active = well fitted inhibition curve with a large enough effect, not every such curve was filed as active; inconclusive = small, poorly fitted or top-dose-only effect, or another doubt; inactive = no such curve, though single readings can be large or run the other way; note: potency is the fitted concentration of half-maximal effect
Target sequence (P15428 whole entry, looked up): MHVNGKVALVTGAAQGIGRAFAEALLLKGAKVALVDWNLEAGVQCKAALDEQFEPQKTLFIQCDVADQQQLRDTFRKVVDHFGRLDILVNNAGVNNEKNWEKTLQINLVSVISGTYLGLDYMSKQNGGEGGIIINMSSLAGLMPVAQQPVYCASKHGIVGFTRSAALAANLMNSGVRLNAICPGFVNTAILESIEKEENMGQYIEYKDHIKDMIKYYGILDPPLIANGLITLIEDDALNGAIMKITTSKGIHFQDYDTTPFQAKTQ
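NADH formation kinetics: reaction with 30 uM PGE2 and 1 mM NAD+ (final), 20 nM enzyme, Tris-HCl pH 8 with Tween 20, after 15 min compound preincubation at room temperature. Fluorescence change, last versus first of five reads.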
IMPase Li inh – qHTS Assay for Identifying the Cell-Membrane Permeable IMPase Inhibitors: Potentiation with Lithium; CHO-M1 cells, IP1 TR-FRET (IP-One), carbachol + lithium; Potency, µM (titrated, usually from 59.4 µM), without a hit: top-dose activity, negative = IMPase inhibition, most hits filed as inhibitors; 210,000 tested, 0.35% active;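 note: IP1 builds up when IMPase is blocked and the TR-FRET signal falls; potency is the fitted concentration of half-maximal effect; plate controls were basal vehicle for no effect and high inhibitor control for full effect; nearly all actives have a fitted effect of over 50% in size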
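Concentration–response in CHO-M1 cells, lithium-potentiated; 30 min at 37C. IP1 detected by competitive TR-FRET after 10 min lysis at RT. Hill-fitted AC50.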
IMPase cell inh – qHTS Assay for Identifying the Cell-Membrane Permeable IMPase Inhibitors; Inositol monophosphatase 1 (Rattus norvegicus), P97697; CHO-M1 cells, IP1 accumulation, HTRF TR-FRET ratio; inhibition (IP1 accumulation), % at 46.1 µM; 120,000 tested, under 10 active; active = well fitted curve in the direction sought with a large enough effect in the signal ratio, not every such curve was filed as active; inconclusive = small, poorly fitted or top-dose-only effect, or a change in a side signal; inactive = no such curve, though single readings can be large or run the other way; the % refers to the signal ratio;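 note: cells stimulated with carbachol in lithium chloride buffer; plate controls were DMSO basal wells for no effect and reference inhibitor wells for full effect; higher means more IMPase inhibition seen as more IP1 and lower FRET ratio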
Target sequence (P97697 whole entry, looked up): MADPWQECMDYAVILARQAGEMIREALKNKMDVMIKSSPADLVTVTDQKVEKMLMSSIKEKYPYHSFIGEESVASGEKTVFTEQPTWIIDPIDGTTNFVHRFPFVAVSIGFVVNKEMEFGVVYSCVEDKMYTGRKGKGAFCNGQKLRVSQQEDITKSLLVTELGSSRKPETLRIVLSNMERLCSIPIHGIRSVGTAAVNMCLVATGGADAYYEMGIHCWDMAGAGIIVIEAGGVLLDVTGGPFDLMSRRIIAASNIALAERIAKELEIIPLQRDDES
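Measured: the HTRF emission ratio (665/620 nm) plus the 620 nm donor channel, each fitted to the Hill equation to give AC50. Cells were CHO-M1 given compounds up to 46 uM and a 30 min carbachol stimulation at 37C.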
An asterisk follows results filed as active; ? = inconclusive; . = not tested or not shown; [ ] = dose if it differs, or a comment. Unless noted, calls come from the whole dose curve; as a rule, active = well fitted curve in the direction sought with a large enough effect; inconclusive = small, poorly fitted or top-dose-only effect, or another doubt; inactive = no such curve, though single readings can be large; an effect the other way counts as inactive or inconclusive. Unless noted, % is set by controls: 0 for no effect and ±100 for the full control effect.

SMILES	ALOX15B inhib	PNC assembly inh	ALOX12 inhib	HPGD block	IMPase Li inh	IMPase cell inh
COc1ccccc1C(=O)NCc1ccncc1	2%	?	-3%	-4%	-7%[38.3 µM]	-1
O=C(NCc1ccco1)c1ccc2ccccc2c1	4%[11.4 µM]	?	-5%	32µM*	22%[38.3 µM]	-6[1.84 µM]
O=C(CC1CC2CCC1C2)NCc1cccs1 (stereo not given)	0%	4	0%	16µM*	23%[38.3 µM]	-1
COc1cccc(-c2cncnc2NCc2ccccc2)c1	29%	.	9%	14µM*	8%	.
CCOc1ccc(NC(=O)NCc2ccco2)cc1	.	.	.	.	3%	.
CCN(CC)CCCC(C)NC(=O)c1ccc(Cc2nc3ccccc3[nH]2)cc1 (stereo not given)	.	.	-5%	-1%	.	.
Cc1c(C(=O)N/N=C/c2ccc(N(C)C)cc2)[nH]c2ccc(Cl)cc12	.	-113*	-1%	-18%	-5%	.
COC(=O)CSc1nc2nc(C)cc(C)n2n1	-2%	-85*	-1%	-16%	27%[38.3 µM]	-5
O=S(=O)(O)O	-16%	.	3%	-4%	3%	.
CCOC(=O)C1CCCN(c2c(NCCN(C)Cc3ccccc3)c(=O)c2=O)C1 (stereo not given)	5%	17	-3%	-8%	-1%[38.3 µM]	10
O=C(O)CSCCc1ccccc1	0%[11.4 µM]	.	-2%[11.4 µM]	2%	-2%	.
CO/C=C\C=C/c1nnn(-c2ccc(Cl)cc2)n1	.	-94*	-20%	-15%	-2%	.
C[C@@H]1C(=O)OC2C[C@@]34[C@H]5C[C@@H](C(C)(C)C)[C@@]36C(O)C(=O)O[C@H]6O[C@@]4(C(=O)O5)[C@]21O (stereo not given in full)	0%[0.0915 µM]	.	-2%[0.00818 µM]	4%	5%	.
c1cnc2ccc(C(c3nnnn3C3CCCCC3)N3CCCCC3)cc2c1 (stereo not given)	.	-100*	-3%	-13%	14%	2
CCC(=O)Nc1nc(=S)ss1	-28%	?	3%	10µM*	32%[38.3 µM]	8
CCN(Cc1ccccc1)Cc1c(O)ccc2c(=O)c(-c3ccccc3OC)c(C(F)(F)F)oc12	.	.	.	.	.	1
COc1ccc(/C=N/NC(=S)NC2CCS(=O)(=O)C2)cc1OC (stereo not given)	-5%	-100*	-2%	?	10%[38.3 µM]	-1
O=C(Cc1coc2cc3c(cc12)CCC3)NC1CCCCCCC1	.	-23	0%	14µM*	15%	-2
N#Cc1c(NC(=O)c2cc([N+](=O)[O-])ccc2N2CCOCC2)sc2c1CCCC2	.	48	-3%	28µM*	1%	.
NC(=S)NCCC[C@@H](N)C(=O)O	-8%	.	-5%	.	.	9
CCCCCCOC(=O)C1(O)CC2OC1(C)n1c3ccccc3c3c4c(c5c6ccccc6n2c5c31)C(=O)NC4 (stereo not given)	-8%[0.0915 µM]	.	-2%[0.00818 µM]	-12%	-5%	.
Cc1ccc(N2C(S)=C(C#N)C(=O)NC2c2cccs2)cc1 (stereo not given)	.	-114*	?	22µM*	0%	.
CC1CN(c2c(F)c(N)c3c(=O)c(C(=O)O)cn(C4CC4)c3c2F)CC(C)N1 (stereo not given)	9%[0.0915 µM]	.	-1%[0.00818 µM]	-11%	16%	.
COc1ccccc1C(=O)NC1CCCCCCC1	.	-25	4%	-10%	1%	2[0.0738 µM]
O=C(O)CCC(=O)c1ccc2c(c1)OCCO2	3%	36	4%	-15%	-1%[38.3 µM]	-4
